# Experimental data taken from PubChem BioAssay (NCI).
# The panel holds about 83,000 compounds, 20% with a hit somewhere; the sample as a whole holds those more often.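 Single-concentration screen, 48 h exposure, 96-well plates. Endpoint: percent growth. Below 10 = active.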 A number with no mark means an inactive call. Active and inactive are the calls of the source.
# Experiments:
# Experiment in all cases: NCI-60 one-dose screen, 48 h (100 = growth as untreated, 0 = no growth, -100 = all killed)
# Conditions in all cases: 10 µM
# [1] = test system: BT-549 breast
# [2] = test system: MDA-MB-435 melanoma
# [3] = test system: SW-620 colon
# [4] = test system: MCF7 breast
# [5] = test system: HCT-116 colon
# [6] = test system: KM12 colon
# [7] = test system: HCC-2998 colon
Structure (SMILES),growth [1],growth [2],growth [3],growth [4],growth [5],growth [6],growth [7]
COc1cc2nc(Nc3cccc(NC(C)=O)c3)nc(N)c2cc1OC,118%,123%,95.9%,99.5%,95.9%,89.5%,
Fc1ccc(-c2nnc(-c3c(-c4ccc(F)cc4)nc4ccccn34)o2)cc1,60.2%,85.1%,91.1%,59.8%,45.4%,79.9%,
O=C(O)CC(Cl)C(Cl)CC(=O)O (centres undefined),97.5%,93.8%,103%,105%,111%,101%,
COc1cc(Nc2ncnc(Nc3ccc4c(n3)NC(=O)C(C)(C)O4)n2)cc(OC)c1OC,33.7%,16.6%,32.9%,21.9%,,,79.1%
C(CCCC1=NCCO1)CCCC1=NCCO1,103%,109%,99.4%,102%,112%,103%,
O=C(Nc1ccc(CN2CCc3nc4cc(O)c(O)cc4cc32)cc1)c1ccc(Cl)c(Cl)c1,101%,100%,97.2%,93.7%,,99.9%,112%
O=C(CCCCC(=O)Nc1ccc2c(c1)/C(=C/c1ccc[nH]1)C(=O)N2)NO,97.1%,74.8%,83.9%,61.9%,88.3%,78%,
CCc1ccc2c(c1)N(CCO)C1=C(C(=O)OC1)C2c1ccccc1 (centres undefined),87.7%,21.6%,97.2%,92.2%,89.3%,76.1%,
COc1ccc(OC)c2c1C(=O)CC2C (centres undefined),120%,102%,105%,99.6%,111%,103%,
O=C(Nc1ccncc1)C(=O)c1cn(S(=O)(=O)c2cccc(Cl)c2)c2ccccc12,49%,1.36% (active),47%,29.3%,24%,51.5%,
Cc1ccc(Nc2cc(C)nc(NCCCNc3ccnc4cc(Cl)ccc34)n2)cc1,-85.5% (active),-90% (active),-84.3% (active),-95% (active),,-49.8% (active),-86.3% (active)
CCc1ccc2c(c1)N(CCO)C1=C(C(=O)OC1)C2c1cc(OC)c(OC)c(OC)c1 (centres undefined),19.8%,-69.9% (active),23%,19.4%,7.59% (active),-29.6% (active),
Clc1ccc2c(NCCCNc3nccc(Nc4ccc(Br)cc4)n3)ccnc2c1,4.45% (active),-88.3% (active),-74.4% (active),-98.8% (active),,-48.6% (active),-91.4% (active)
O=C(Nc1ccncc1)C(=O)c1cn(S(=O)(=O)c2ccc(F)cc2)c2ccccc12,36.9%,-20.3% (active),12%,12.6%,11.6%,18.1%,
O=C(Nc1cccc(-n2cc(-c3ccncc3)c(-c3cc(O)cc(Cl)c3)n2)c1)c1ccc(N2CCOCC2)c(C(F)(F)F)c1,52.2%,23%,-26.2% (active),29.7%,12.7%,9.89% (active),
O=C1OCC2=C1C(c1cccc(Cl)c1)c1cc3c(cc1N2CCO)OCCO3 (centres undefined),32.4%,-42.1% (active),18.7%,18%,6.21% (active),-32.8% (active),
COc1ccc(NC2=NC(C)(CO)CS2)cc1 (centres undefined),98.4%,101%,104%,88.6%,,104%,104%
COc1ccc2c(c1)O/C(=C\c1ccc([N+](=O)[O-])o1)C2=O,-50% (active),-72.5% (active),-53.8% (active),2.06% (active),-39% (active),-11.5% (active),
O=C(C[P+](c1ccccc1)(c1ccccc1)c1ccccc1)C[P+](c1ccccc1)(c1ccccc1)c1ccccc1,-89.2% (active),-80.6% (active),-71.9% (active),-69.8% (active),,-75.5% (active),-83.9% (active)
O=C(Nc1cccc(-n2cc(-c3ccncc3)c(-c3cc(O)cc(Cl)c3)n2)c1)c1cc(C(F)(F)F)cc(C(F)(F)F)c1,73.4%,45.6%,61%,23%,24.5%,21.2%,

Structure (SMILES),growth [1],growth [2],growth [3],growth [4],growth [5],growth [6],growth [7]
CC(=O)N1C/C(=C/c2ccc(Cl)cc2)C(=O)/C(=C/c2ccc(Cl)cc2)C1,-27.2% (active),-50.3% (active),-62.4% (active),-48.4% (active),,,-85.1% (active)
c1ccc([I+]c2ccccc2)cc1,65.5%,68.9%,40.8%,64%,31%,41.9%,
O=C1ON=[N+](c2ccc(Cc3ccc([N+]4=NOC(=O)C4CN4CCOCC4)cc3)cc2)C1CN1CCOCC1 (centres undefined),60.7%,4.71% (active),67.7%,45.6%,63.7%,54.3%,
CNc1ncc(-c2ccc(C(F)(F)F)cc2)c(NC2CCCCCC2)n1,90.9%,89.8%,77.4%,67.6%,56%,74.1%,
Cc1cc2ccccc2nc1-c1ccccc1F,92.2%,111%,106%,101%,,110%,109%
CO/N=C(/C(=O)NC1C(=O)N2C(C(=O)O)=C(COC(N)=O)CSC12)c1ccco1 (centres undefined),108%,104%,110%,94.2%,104%,113%,
COc1cc(Cc2cc(-c3ccc(Cl)cc3)n[nH]c2=O)ccc1O,95.2%,110%,109%,87.2%,101%,105%,
Nc1nc(N)c2c(ccc3nccc32)[nH]1,21%,34.8%,29.4%,54%,15.1%,62.4%,
COc1cc2c(cc1OC)N(CCO)C1=C(C(=O)OC1)C2c1ccc(Cl)c(Cl)c1 (centres undefined),89.4%,101%,102%,95.8%,97.7%,102%,
CN1CC[C@@H](c2c(O)cc(O)c3c(=O)cc(-c4ccccc4Cl)oc23)[C@@H](O)C1,-22.8% (active),-91.2% (active),9.83% (active),9.53% (active),,-34% (active),-34% (active)
COc1cc([C@@H]2c3cc4c(cc3C(Br)[C@H]3COC(=O)[C@H]23)OCO4)cc(OC)c1OC (some centres undefined),-12.7% (active),-42% (active),,-10.4% (active),-34.7% (active),-81.3% (active),
COc1ccc2c(c1)sc1nc(-c3ccccc3)c(-c3cccnc3)n12,85.1%,99.4%,97.5%,102%,,106%,
COc1ccc(/C(=C2\O[C@@H]([C@H]3COC(C)(C)O3)[C@H]3OC(C)(C)O[C@@H]23)c2cc(OC)c(OC)c(OC)c2)cc1O,57.7%,-44.7% (active),15.4%,,54%,26.7%,102%
COc1cc(-c2cc(C(=O)N3CCN(C(=O)c4ccccc4NCc4ccco4)CC3)nc3cc(-c4ccccc4)nn23)cc(OC)c1OC,35.6%,-34.6% (active),14.2%,16.3%,,13.1%,66.3%
COc1cc(Cl)cc(-c2nn(-c3cccc(NC(=O)c4ccc(Cl)c(Cl)c4)c3)cc2-c2ccncc2)c1,85.2%,80.7%,84.2%,57.7%,,62.3%,77.8%
CC(=O)c1nc2ccccc2n1CCNC(N)=O,74.4%,-13.7% (active),57.6%,52.4%,,66.4%,95.8%
COc1ccc(OC)c(/C=C/c2nc(SC)n(-c3ccc(Cl)cc3)n2)c1,80%,8.73% (active),77.4%,46.7%,,53.1%,69.6%
CCN(CC)CCN1CC(=O)Nc2cc(Cl)ccc21,107%,98.8%,86.4%,104%,,103%,
O=C(CNC(=O)OCc1ccccc1)NCC(=O)Oc1ccc([N+](=O)[O-])cc1,101%,98.4%,95.9%,95.8%,,102%,
CCOC(=O)N/N=C\C(C)=N\NC(=O)OCC,99.8%,88.8%,99%,99.5%,,102%,111%
